In all, about 5,500 compounds went through this assay and about 2,000 (36%) were called active. Roughly 18% stayed inconclusive and do not appear here. Cut-off read from the data, not from the text of the source: active = normalized growth mostly below about 0.91 (no sharp cut-off); inconclusive = no clear call, values can overlap the other calls; inactive = mostly above about 0.92. This is one part of the list.
Experiment: chemical genetic growth profiling, strain panel (AID 1159580);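 note: tested at 20 µM; growth read once vehicle control cultures reached saturation at 30 °C; 1 = growth at the plate median or of vehicle wells; lower values mean less growth of the strain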
Details: S. cerevisiae deletion strains, growth OD
[1] = locus YAL013W, strain DEP1, stronger effect = lower value
[2] = locus YBR229C, strain ROT2, stronger effect = lower value
[3] = locus YDL101C, strain DUN1, stronger effect = lower value
[4] = locus YGR078C, strain PAC10, stronger effect = lower value
[5] = locus YJL187C, strain SWE1, stronger effect = lower value
[6] = locus YJR043C, strain POL32, stronger effect = lower value
[7] = locus YJR075W, strain HOC1, stronger effect = lower value
[8] = locus YKL190W, strain CNB1, stronger effect = lower value
[9] = locus YLR039C, strain RIC1, stronger effect = lower value
[10] = locus YLR262C, strain YPT6, stronger effect = lower value
[11] = locus YMR263W, strain SAP30, stronger effect = lower value
[12] = locus YNL153C, strain GIM3, stronger effect = lower value
[13] = locus YNL322C, strain KRE1, stronger effect = lower value
[14] = locus YPL055C, strain LGE1, stronger effect = lower value
[15] = locus YPL241C, strain CIN2, stronger effect = lower value

Measured: normalized growth

CC1(C)C(O)CC(=O)C2(C)C1CC(O)C1(C)C2CCC2(C)C(c3ccoc3)OC(=O)C3OC321 (stereo unspecified)
inactive: [1] 1 | locus YAL021C, strain ccr4, stronger effect = lower value 0.99 | locus YAL026C, strain drs2, stronger effect = lower value 1.02 | locus YAL030W, strain snc1, stronger effect = lower value 1 | locus YBL061C, strain skt5, stronger effect = lower value 1 | locus YBR009C, strain hhf1, stronger effect = lower value 0.999 | locus YBR021W, strain FUR4, stronger effect = lower value 0.931 | locus YBR023C, strain chs3, stronger effect = lower value 0.99 | locus YBR171W, strain sec66, stronger effect = lower value 0.995 | [2] 1 | locus YBR231C, strain swc5, stronger effect = lower value 0.999 | locus YBR279W, strain paf1, stronger effect = lower value 0.997 | locus YCL011C, strain gbp2, stronger effect = lower value 1 | locus YCL016C, strain dcc1, stronger effect = lower value 1.01 | locus YCL029C, strain bik1, stronger effect = lower value 1 | locus YCL061C, strain MRC1, stronger effect = lower value 0.993 | locus YCL069W, strain vba3, stronger effect = lower value 1.03 | locus YCR088W, strain abp1, stronger effect = lower value 0.989 | locus YDL005C, strain med2, stronger effect = lower value 0.99 | locus YDL035C, strain GPR1, stronger effect = lower value 0.989 | locus YDL040C, strain nat1, stronger effect = lower value 0.997 | locus YDL074C, strain BRE1, stronger effect = lower value 0.976 | [3] 1.01 | locus YDL185W, strain tfp1, stronger effect = lower value 1.02 | locus YDL192W, strain arf1, stronger effect = lower value 0.988 | locus YDR001C, strain nth1, stronger effect = lower value 0.999 | locus YDR069C, strain doa4, stronger effect = lower value 1 | locus YDR101C, strain arx1, stronger effect = lower value 1 | locus YDR137W, strain rgp1, stronger effect = lower value 0.997 | locus YDR159W, strain sac3, stronger effect = lower value 0.973 | locus YDR162C, strain NBP2, stronger effect = lower value 1 | locus YDR195W, strain ref2 0.939 | locus YDR297W, strain sur2, stronger effect = lower value 0.985 | locus YDR318W, strain mcm21, stronger effect = lower value 1 | locus YDR334W, strain swr1, stronger effect = lower value 0.998 | locus YDR335W, strain msn5, stronger effect = lower value 1 | locus YDR388W, stronger effect = lower value 1.01 | locus YDR392W, strain spt3, stronger effect = lower value 0.989 | locus YDR502C, strain sam2, stronger effect = lower value 1.02 | locus YEL003W, strain gim4, stronger effect = lower value 0.997 | locus YEL037C, strain rad23, stronger effect = lower value 1.02 | locus YEL061C, strain CIN8 (second series), stronger effect = lower value 0.995 | locus YER015W, strain faa2, stronger effect = lower value 1 | locus YER016W, strain bim1, stronger effect = lower value 1 | locus YER110C, stronger effect = lower value 1.01 | locus YER111C, strain swi4, stronger effect = lower value 0.99 | locus YER155C, strain BEM2 (second series), stronger effect = lower value 0.998 | locus YER155C, strain BEM2, stronger effect = lower value 1 | locus YER167W, strain BCK2, stronger effect = lower value 0.998 | locus YFR010W, strain ubp6, stronger effect = lower value 1.01 | locus YGL078C, strain dbp3, stronger effect = lower value 1.03 | locus YGL086W, strain mad1, stronger effect = lower value 1 | locus YGL167C, strain pmr1, stronger effect = lower value 1.01 | locus YGL173C, strain kem1, stronger effect = lower value 0.994 | locus YGL227W, strain vid30, stronger effect = lower value 0.986 | locus YGL240W, strain doc1, stronger effect = lower value 0.973 | locus YGL248W, strain PDE1, stronger effect = lower value 1 | locus YGL253W, strain hxk2, stronger effect = lower value 1 | [4] 1.01 | locus YGR135W, strain pre9, stronger effect = lower value 1.03 | locus YGR229C, strain SMI1, stronger effect = lower value 1.12 | locus YGR252W, strain gcn5, stronger effect = lower value 0.986 | locus YHR013C, strain ard1, stronger effect = lower value 0.996 | locus YHR027C, strain rpn1, stronger effect = lower value 0.987 | locus YHR079C, strain IRE1 (second series), stronger effect = lower value 1.01 | locus YHR094C, strain hxt1, stronger effect = lower value 1.01 | locus YHR129C, strain ARP1, stronger effect = lower value 0.999 | locus YHR142W, strain chs7, stronger effect = lower value 1.02 | locus YHR200W, strain rpn10, stronger effect = lower value 1 | locus YIL066C, strain RNR3, stronger effect = lower value 0.995 | locus YIL073C, strain SPO22, stronger effect = lower value 1.05 | locus YIL125W, strain kgd1, stronger effect = lower value 1 | locus YIR030C, strain dcg1, stronger effect = lower value 1.01 | locus YJL092W, strain hpr5, stronger effect = lower value 1.01 | locus YJL095W, strain BCK1 (second series), stronger effect = lower value 1.02 | locus YJL095W, strain BCK1, stronger effect = lower value 1.01 | locus YJL115W, strain asf1, stronger effect = lower value 0.993 | locus YJL129C, strain trk1, stronger effect = lower value 0.978 | locus YJL134W, strain LCB3, stronger effect = lower value 1.01 | locus YJL154C, strain vps35, stronger effect = lower value 1 | locus YJL164C, strain tpk1, stronger effect = lower value 1.02 | locus YJL166W, strain qcr8, stronger effect = lower value 0.994 | locus YJL168C, strain set2, stronger effect = lower value 1.01 | locus YJL187C, strain SWE1 (second series), stronger effect = lower value 1.02 | [5] 0.996 | [6] 0.987 | [7] 0.997 | locus YKL009W, strain mrt4, stronger effect = lower value 0.977 | locus YKL068W, stronger effect = lower value 1.01 | locus YKL085W, strain MDH1 (second series), stronger effect = lower value 1 | locus YKL085W, strain MDH1, stronger effect = lower value 1 | locus YKL160W, strain elf1, stronger effect = lower value 1.01 | [8] 1 | locus YKR001C, strain vps1, stronger effect = lower value 0.993 | locus YKR026C, strain gcn3, stronger effect = lower value 0.992 | locus YKR091W, strain srl3, stronger effect = lower value 1 | locus YLL001W, strain dnm1, stronger effect = lower value 1.01 | locus YLL026W, stronger effect = lower value 0.997 | locus YLL041C, strain sdh2, stronger effect = lower value 0.997 | locus YLR027C, strain aat2, stronger effect = lower value 0.984 | [9] 0.95 | locus YLR058C, strain SHM2, stronger effect = lower value 1.01 | locus YLR102C, strain apc9, stronger effect = lower value 1.02 | locus YLR221C, strain rsa3, stronger effect = lower value 0.991 | locus YLR258W, strain gsy2, stronger effect = lower value 1.01 | locus YLR262C, strain YPT6 (second series), stronger effect = lower value 0.998 | [10] 1 | locus YLR268W, strain sec22, stronger effect = lower value 1.01 | locus YLR320W, strain mms22, stronger effect = lower value 1 | locus YLR342W, strain FKS1, stronger effect = lower value 0.984 | locus YLR357W, strain rsc2, stronger effect = lower value 0.99 | locus YLR370C, strain arc18, stronger effect = lower value 1.01 | locus YLR371W, strain rom2, stronger effect = lower value 0.984 | locus YLR384C, strain iki3, stronger effect = lower value 0.999 | locus YLR418C, strain cdc73, stronger effect = lower value 1 | locus YML016C, strain PPZ1, stronger effect = lower value 0.999 | locus YML032C, strain rad52, stronger effect = lower value 1 | locus YML120C, strain ndi1, stronger effect = lower value 1.01 | locus YML124C, strain tub3, stronger effect = lower value 1.01 | locus YMR058W, strain fet3, stronger effect = lower value 1.01 | locus YMR078C, strain ctf18, stronger effect = lower value 1.01 | locus YMR125W, strain sto1, stronger effect = lower value 0.992 | locus YMR129W, stronger effect = lower value 1.01 | locus YMR205C, strain PFK2, stronger effect = lower value 0.982 | locus YMR223W, strain ubp8, stronger effect = lower value 1.01 | locus YMR231W, strain pep5, stronger effect = lower value 1 | [11] 1.02 | locus YMR307W, strain GAS1, stronger effect = lower value 0.975 | locus YNL067W, strain RPL9B, stronger effect = lower value 1.04 | locus YNL071W, strain lat1, stronger effect = lower value 0.996 | locus YNL128W, strain TEP1, stronger effect = lower value 1.02 | [12] 1.03 | locus YNL209W, strain ssb2, stronger effect = lower value 0.995 | locus YNL233W, strain BNI4, stronger effect = lower value 1 | locus YNL248C, strain rpa49, stronger effect = lower value 0.99 | locus YNL250W, strain rad50, stronger effect = lower value 1.02 | locus YNL271C, strain bni1, stronger effect = lower value 1.01 | locus YNL298W, strain CLA4, stronger effect = lower value 1.02 | locus YNL307C, strain MCK1, stronger effect = lower value 1.01 | locus YNL322C, strain KRE1 (second series), stronger effect = lower value 0.998 | [13] 1.01 | locus YNR049C, strain mso1, stronger effect = lower value 0.997 | locus YNR052C, strain pop2, stronger effect = lower value 1.02 | locus YOL012C, strain htz1 0.761 | locus YOL147C, strain pex11, stronger effect = lower value 1.01 | locus YOR001W, strain rrp6, stronger effect = lower value 0.984 | locus YOR061W, strain CKA2, stronger effect = lower value 1.01 | locus YOR069W, strain VPS5, stronger effect = lower value 1.01 | locus YOR070C, strain gyp1, stronger effect = lower value 0.993 | locus YOR080W, strain dia2, stronger effect = lower value 0.997 | locus YOR083W, strain WHI5, stronger effect = lower value 1.01 | locus YOR106W, strain vam3, stronger effect = lower value 1.02 | locus YOR136W, strain idh2, stronger effect = lower value 1.01 | locus YOR144C, strain elg1, stronger effect = lower value 1.01 | locus YOR184W, strain ser1, stronger effect = lower value 1.01 | locus YOR265W, strain rbl2, stronger effect = lower value 1.01 | locus YOR270C, strain vph1, stronger effect = lower value 1.03 | locus YOR290C, strain snf2, stronger effect = lower value 1.02 | locus YOR316C, strain cot1, stronger effect = lower value 1.01 | locus YPL051W, strain arl3, stronger effect = lower value 1.01 | [14] 0.989 | locus YPL078C, strain atp4, stronger effect = lower value 1.01 | locus YPL106C, strain sse1, stronger effect = lower value 0.988 | locus YPL240C, strain hsp82, stronger effect = lower value 1.01 | [15] 1.01 | locus YPR119W, strain clb2, stronger effect = lower value 1 | locus YPR141C, strain kar3, stronger effect = lower value 1.01 | locus YPR163C, strain tif3, stronger effect = lower value 1.01 | locus YPR167C, strain met16, stronger effect = lower value 1.01 | strain wtn01, stronger effect = lower value 0.997

CN1c2ccccc2C(=O)/C(=N/Nc2ccccc2F)S1(=O)=O
inactive: [1] 1 | [2] 1.02 | [3] 1.02 | locus YDR150W, strain NUM1, stronger effect = lower value 1.04 | locus YEL061C, strain CIN8, stronger effect = lower value 1.01 | [4] 1.02 | locus YHR030C, strain SLT2, stronger effect = lower value 0.991 | locus YHR087W, strain rtc3, stronger effect = lower value 1.01 | [5] 0.997 | [6] 1.01 | [7] 1.02 | [8] 1 | [9] 0.999 | locus YLR058C, strain SHM2 (second series), stronger effect = lower value 1.02 | locus YLR085C, strain ARP6, stronger effect = lower value 0.965 | [10] 1.01 | locus YML094W, strain GIM5, stronger effect = lower value 0.995 | locus YMR219W, strain ESC1, stronger effect = lower value 1.01 | [11] 1.01 | [12] 1.02 | locus YNL298W, strain CLA4 (second series), stronger effect = lower value 0.995 | [13] 1.01 | locus YNR030W, strain Alg12, stronger effect = lower value 0.997 | [14] 1.03 | [15] 0.993 | locus YPR135W, strain CTF4, stronger effect = lower value 1.06
